The source of these data is PubChem BioAssay (Tox21).

Test [1] in a line: A CellTox Green Cytotoxicity Assay to monitor cytotoxicity in HepG2 cells - 0 hour (AID 1224882). Note: nearly all actives have a fitted effect of over 35% in size. Note: potency is the fitted concentration of half-maximal effect. A digest of the protocol: (§1)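 Cytotoxicity was tracked as dead-cell DNA fluorescence in HepG2 cells treated with test compounds at 37 C; each time-point value comes from one kinetic series spanning 0, 8, 16, 24, 32 and 40 h.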
A short description of test [2]: A CellTox Green Cytotoxicity Assay to monitor cytotoxicity in HepG2 cells - 32 hour (AID 1224883). Note: potency is the fitted concentration of half-maximal effect; nearly all actives have a fitted effect of over 50% in size. In a few lines:
as §1

The nature of test [3]: qHTS RealTime-Glo MT Cell Viability Assay in HepG2 cells - 16 hour (AID 1224885). Note: nearly all actives have a fitted effect of over 50% in size. Note: potency is the fitted concentration of half-maximal effect. A digest of the protocol: (§2)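 HepG2 cells were seeded at 600 cells/well together with NanoLuc luciferase and a cell-permeant prosubstrate, preincubated 5 h at 37 C/5% CO2, then pin-dosed with compounds in DMSO. Nonlytic luminescence from viable cells was read at each time point.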
The nature of test [4]: qHTS RealTime-Glo MT Cell Viability Assay in HEK293 cells - 24 hour (AID 1224886). Note: nearly all actives have a fitted effect of over 50% in size. Note: potency is the fitted concentration of half-maximal effect. A digest of the protocol:
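HEK293 cells were seeded at 600 cells/well together with NanoLuc luciferase and cell-permeant prosubstrate, preincubated 5 h at 37 C/5% CO2, then given compound in DMSO by pintool. Luminescence from viable-cell prosubstrate reduction was read repeatedly over 40 h.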
(Quantitative high-throughput screening tests each substance at several concentrations.)

Test [5] is described as follows: qHTS RealTime-Glo MT Cell Viability Assay in HEK293 cells - 8 hour (AID 1224887). Note: nearly all actives have a fitted effect of over 50% in size. Note: potency is the fitted concentration of half-maximal effect. In a few lines:
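Kinetic, non-lysing viability readout. Seed HEK293 (600/well) with reagent, incubate 5 h at 37 C/5% CO2, pin 23 nL compound in DMSO, incubate at 37 C, read luminescence at 0, 8, 16, 24, 32, 40 h.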

Test [6] is described as follows: A CellTox Green Cytotoxicity Assay to monitor cytotoxicity in HEK293 cells - 16 hour (AID 1224888). Note: nearly all actives have a fitted effect of over 35% in size. Note: potency is the fitted concentration of half-maximal effect. In a few lines:
(§3)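 Real-time, in one plate: 600 HEK293 cells/well with dead-cell DNA dye, pinned compound after 5 h, 37 C incubation over 40 h; viable cells give no appreciable fluorescence.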

Test [7] in a line: qHTS RealTime-Glo MT Cell Viability Assay in HepG2 cells - 0 hour (AID 1224889). Note: nearly all actives have a fitted effect of over 50% in size. In a few lines: as §2
Test [8] in a line: qHTS assay to identify small molecule antagonists of the androgen receptor (AR) signaling pathway using the MDA cell line in the presence of 0.5 nM R1881 - cell viability counter screen (AID 1259242). Note: nearly all actives have a fitted effect of over 45% in size. Note: potency is the fitted concentration of half-maximal effect. A digest of the protocol:
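Cells seeded at 3,000/well and allowed 5 hr at 37C, 0% CO2 before compound transfer and R1881 (0.5 nM final) addition; 16 hr later, live-cell protease fluorescence indicated cytotoxicity.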

Test [9] in a line: qHTS assay to identify small molecule HDAC inhibitors (AID 1259364).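 Note: wild-type HCT-116 cells with endogenous class I/II HDAC activity; top concentration of the series differs between compounds; nearly all actives have a fitted effect of over 45% in size.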 In a few lines: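 HCT-116 wt cells, 1,500/well, overnight attach. Compounds (DMSO) 2 h, 37 °C. HDAC-Glo I/II, 30 min RT. Luminescence.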
Test [10] can be described thus: qHTS assay to identify small molecule HDAC inhibitors - cell viability counter screen (AID 1259365). In a few lines: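 Viability readout: CellTiter-Glo luminescence. Wild-type HCT-116 cells, 2hr compound treatment following overnight attachment at 37 C.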
Test [11] is described as follows: qHTS assay to identify small molecule agonists of the sonic hedgehog signaling (Shh) pathway - cell viability counter screen (AID 1259366). Note: nearly all actives have a fitted effect of over 50% in size. Note: potency is the fitted concentration of half-maximal effect. A digest of the protocol: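 Viability measured fluorometrically (CellTiter-Fluor, 1hr, 37C) in 3T3 Gli1-Luc reporter cells after 23hr compound exposure within a 24hr incubation at 37C/5% CO2.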
The nature of test [12]: qHTS assay to identify small molecule antagonists of the sonic hedgehog signaling (Shh) pathway - cell viability counter screen (AID 1259367). Note: nearly all actives have a fitted effect of over 55% in size. Note: potency is the fitted concentration of half-maximal effect. In a few lines:
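Fluorescence read-out (CellTiter-Fluor, 1 hr at 37C) taken after 23 hr compound treatment of 3T3 Gli1-Luc cells stimulated with conditioned medium. Cells were seeded at 2,000 per well and pre-incubated 4 hr.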

Test [13] in a line: qHTS assay to identify small molecule agonists of the sonic hedgehog signaling (Shh) pathway (AID 1259368; calls by dose curve;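 note: NIH/3T3-derived 3T3Gli1-Luc cells carrying a stable Gli1-driven firefly luciferase reporter; series mostly up to about 92 µM; nearly all actives have a fitted effect of over 15% in size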). A digest of the protocol: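 Following a 24 hr incubation with DMSO-dissolved compounds at 37 C, 5% CO2, Gli1-Luc NIH/3T3-derived cells received luciferase reagent for 30 min at room temperature prior to luminescence measurement.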
The nature of test [14]: qHTS assay to identify small molecule antagonists of the sonic hedgehog signaling (Shh) pathway (AID 1259369; calls by dose curve; note: nearly all actives have a fitted effect of over 45% in size; note: potency is the fitted concentration of half-maximal effect). A digest of the protocol: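 Read-out is luminescence from a firefly luciferase gene controlled by the Gli1 response element, in 3T3Gli1-Luc cells pre-incubated 4hr then exposed to compounds and conditioned medium for 24hr.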
Test [15] is described as follows: A CellTox Green Cytotoxicity Assay to monitor cytotoxicity in HEK293 cells - 8 hour (AID 1224884). Note: nearly all actives have a fitted effect of over 35% in size. Note: potency is the fitted concentration of half-maximal effect. A digest of the protocol: as §3
Test [16] is described as follows: A CellTox Green Cytotoxicity Assay to monitor cytotoxicity in HepG2 cells - 8 hour (AID 1224890). Note: nearly all actives have a fitted effect of over 45% in size. Note: potency is the fitted concentration of half-maximal effect. A digest of the protocol:
as §1

Test [17] can be described thus: qHTS assay to identify small molecule antagonists of the estrogen receptor alpha (ER-alpha) signaling pathway using the BG1 cell line in the presence of 0.1 nM 17-beta-estradiol - cell viability counter screen (AID 1259241). Note: nearly all actives have a fitted effect of over 40% in size. Note: potency is the fitted concentration of half-maximal effect. A digest of the protocol: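 The cell line endogenously expresses full-length ER-alpha and carries four EREs driving luciferase. Cells are cultured 5 days hormone-free, treated 22 hr with compounds and 0.1 nM estradiol, then viability is read by fluorescence.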

Test [18] concerns the target Estrogen receptor (Homo sapiens) (UniProt P03372). Nature of the test: qHTS assay to identify small molecule antagonists of the estrogen receptor alpha (ER-alpha) signaling pathway using the BG1 cell line in the presence of 0.1 nM 17-beta-estradiol (AID 1259244). Note: nearly all actives have a fitted effect of over 50% in size. Note: potency is the fitted concentration of half-maximal effect. In a few lines: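 Luciferase signal from VM7Luc4E2 ERE-reporter cells, co-dosed with test compound and 0.1 nM final 17beta-estradiol for 22 h, read with ONE-Glo.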

For test [19], the target named is Androgen receptor (Homo sapiens) (UniProt P10275). Nature of the test: qHTS assay to identify small molecule antagonists of the androgen receptor (AR) signaling pathway using the MDA cell line in the presence of 0.5 nM R1881 (AID 1259243). Note: nearly all actives have a fitted effect of over 50% in size. Note: potency is the fitted concentration of half-maximal effect. In a few lines:
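Luminescence from an AR/GR-responsive MMTV-luciferase construct in MDA-kb2 breast carcinoma cells, read 30 min after ONE-Glo, following 16 hr co-treatment with compounds and 0.5 nM R1881.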

A short description of test [20]: qHTS assay to identify small molecule phospholipidosis (PLD) inducers (AID 1259344; active = well fitted curve in the direction sought with a large enough effect; an effect the other way counts as inactive or inconclusive). A digest of the protocol:
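Read-out is LipidTOX Red fluorescence (ex 595/em 615) imaged in HepG2 cells after 24 h compound exposure at 37 C, with Hoechst nuclear counterstain (ex 352/em 461) allowing per-cell normalisation.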

Several values for one entry are separate records, joined by “and”; a condition that tells them apart may be missing. Identical values can stand only once. Records with an inconclusive call do not appear. Activity calls are given as the source filed them. Unless noted, calls come from the whole dose curve; as a rule, active = well fitted curve in the direction sought with a large enough effect in the repeat runs; inconclusive = weak or mixed curves; inactive = no such curve, though single readings can be large; an effect the other way counts as inactive or inconclusive.

Chain of Estrogen receptor (Homo sapiens) (P03372 whole entry, looked up): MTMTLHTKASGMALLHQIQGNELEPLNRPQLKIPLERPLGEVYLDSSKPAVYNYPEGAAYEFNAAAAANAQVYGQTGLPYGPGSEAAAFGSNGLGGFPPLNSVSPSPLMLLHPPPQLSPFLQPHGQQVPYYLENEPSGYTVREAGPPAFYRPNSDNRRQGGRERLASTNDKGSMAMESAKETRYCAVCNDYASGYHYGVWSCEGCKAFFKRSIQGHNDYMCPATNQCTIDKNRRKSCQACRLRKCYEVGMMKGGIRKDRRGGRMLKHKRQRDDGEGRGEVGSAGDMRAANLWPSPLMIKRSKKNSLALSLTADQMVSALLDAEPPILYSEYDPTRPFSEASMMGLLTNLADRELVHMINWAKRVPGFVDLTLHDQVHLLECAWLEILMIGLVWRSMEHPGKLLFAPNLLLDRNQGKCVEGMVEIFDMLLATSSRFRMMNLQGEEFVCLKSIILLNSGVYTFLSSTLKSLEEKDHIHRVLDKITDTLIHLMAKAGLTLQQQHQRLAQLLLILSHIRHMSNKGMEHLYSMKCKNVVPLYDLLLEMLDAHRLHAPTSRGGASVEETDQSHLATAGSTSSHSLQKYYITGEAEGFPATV
Chain of Androgen receptor (Homo sapiens) (P10275 whole entry, looked up): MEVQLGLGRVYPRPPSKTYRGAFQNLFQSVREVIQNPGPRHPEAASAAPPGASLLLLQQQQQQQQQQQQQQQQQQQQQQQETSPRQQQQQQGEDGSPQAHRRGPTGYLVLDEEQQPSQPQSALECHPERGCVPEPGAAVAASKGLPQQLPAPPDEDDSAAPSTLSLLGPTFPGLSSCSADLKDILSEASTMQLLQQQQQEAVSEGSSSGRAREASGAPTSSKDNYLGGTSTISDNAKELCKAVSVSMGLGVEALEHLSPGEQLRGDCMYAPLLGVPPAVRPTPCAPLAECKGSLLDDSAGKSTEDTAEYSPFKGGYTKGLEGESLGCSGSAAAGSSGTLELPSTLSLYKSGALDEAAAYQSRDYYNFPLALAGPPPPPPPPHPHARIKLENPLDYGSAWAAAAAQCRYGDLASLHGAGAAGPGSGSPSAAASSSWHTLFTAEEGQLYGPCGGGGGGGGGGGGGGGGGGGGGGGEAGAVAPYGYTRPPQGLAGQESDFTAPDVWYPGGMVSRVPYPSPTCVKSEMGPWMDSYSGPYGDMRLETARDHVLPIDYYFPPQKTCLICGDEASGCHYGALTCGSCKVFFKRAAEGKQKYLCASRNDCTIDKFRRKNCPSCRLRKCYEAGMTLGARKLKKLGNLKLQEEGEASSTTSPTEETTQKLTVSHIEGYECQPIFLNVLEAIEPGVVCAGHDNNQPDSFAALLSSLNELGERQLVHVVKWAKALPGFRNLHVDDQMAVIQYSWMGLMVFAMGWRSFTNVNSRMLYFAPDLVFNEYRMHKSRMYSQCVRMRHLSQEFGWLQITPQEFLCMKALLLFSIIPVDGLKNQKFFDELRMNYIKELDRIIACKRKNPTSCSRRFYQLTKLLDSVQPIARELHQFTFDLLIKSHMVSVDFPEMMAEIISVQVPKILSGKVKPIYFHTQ

Take `Cc1c(-c2ccc(O)cc2)n(Cc2ccc(OCCN3CCCCCC3)cc2)c2ccc(O)cc12`: the Potency entry in test [1], in test [7], in test [9], in test [10] and in test [13] was “inactive” in each case. In addition, the Potency is 10.7 µM (active) in [2]; 23.9 µM (active) in [3]; 2.68 µM (active) in [4]; 2.39 µM (active) in test [5]; 23.9 µM (active) in test [6]; 29.8 µM (active) in test [8]. Also, the Potency in test [11] is 13.3 µM (active); in test [12] it was 26.6 µM (active); in [14], 11.9 µM (active).
Regarding `Cc1ccc(CCn2c3c(c4cc(Cl)ccc42)CN(C)CC3)cn1`, the Potency entry in test [1], in test [15], in test [3], in test [6], in test [16] and in test [17] was “inactive” throughout. In addition, the Potency entry in [8], in [18], in test [9], in test [10] and in test [13] was “inactive” in each case. Besides, the Potency in [4] was 9.52 µM (active).
For `c1ccc(Sc2ccccc2)cc1`, the Potency result in test [1], in test [15], in test [3], in [5], in test [6] and in test [7] was “inactive” throughout. The Potency result in test [17], in test [8], in [19], in [18], in [10] and in test [11] was “inactive” in each case. For the same compound, in [13], the Potency entry was “inactive”. The Potency in [14] is 27.3 µM (active).
`CSc1c(Cl)c(Cl)c(Cl)c(Cl)c1Cl`: the Potency result in test [1], in test [15], in test [3], in [4], in [6] and in test [7] was “inactive” in each case. For the same compound, the Potency entry in test [16], in test [8], in test [9], in test [10], in test [11] and in test [12] was “inactive” throughout. Besides, the Potency entry in test [13] and in test [14] was “inactive” throughout.
For the compound `Cc1cc(Nc2ccc(O)cc2)ccc1N`, the Potency result in test [1], in test [15], in [6], in test [16] and in test [13] was “inactive” throughout. Besides, the Potency in test [3] is 48.8 µM (active); in [4], 24.4 µM (active); in test [5] it was 21.8 µM (active); in test [11], 30.5 µM (active).
Consider `COc1ccccc1OCCNCC(O)COc1cccc2[nH]c3ccccc3c12` (centres undefined), for which the Potency entry in [1], in test [15], in [6], in test [7], in test [16] and in [9] was “inactive” throughout. The Potency entry in test [10] and in test [13] was “inactive” throughout. Further, the Potency in test [3] is 23.9 µM (active); in test [4] it was 10.7 µM (active); in [5], 16.9 µM (active); in [11] it was 26.6 µM (active); in test [14], 21.1 µM (active).
Take `CCN=c1cc2oc3cc(NCC)c(C)cc3c(-c3ccccc3C(=O)OCC)c-2cc1C`: the Potency in [1] is 6.89 µM (active) and 6.17 µM (active); in test [15] it was 10.9 µM (active) and 9.77 µM (active); in [3], 43.5 µM (active) and 24.5 µM (active); in test [4], 2.45 µM (active) and 1.74 µM (active); in [5] it was 17.3 µM (active) and 17.4 µM (active); in [6] it was 10.9 µM (active) and 11 µM (active). The Potency in test [16] is 21.8 µM (active) and 6.92 µM (active); in [17] it was 8.6 µM (active) and 10.9 µM (active); in test [19] it was 122 nM (active) and 217 nM (active); in [18], 86 nM (active) and 306 nM (active). The Potency entry in test [7], in test [9], in test [12] and in test [13] was “inactive” each time.
As to `Cc1oc(-c2ccccc2)nc1CCOc1ccc(C[C@H](Nc2ccccc2C(=O)c2ccccc2)C(=O)O)cc1`, the Potency entry in test [1], in test [15], in test [3], in [4], in test [5] and in test [6] was “inactive” each time. The Potency entry in [7], in test [8], in test [19], in test [18], in test [9] and in test [13] was “inactive” throughout. Moreover, the Potency in test [11] is 43.3 µM (active); in test [12] it was 48.6 µM (active).
Take `O=S(=O)(O)CCCN1CCOCC1`: the Potency result in test [1], in test [15], in [3], in test [4], in [5] and in [6] was “inactive” each time. The Potency result in test [7], in [16], in test [17], in [8], in [18] and in test [9] was “inactive” in each case. Besides, the Potency entry in test [10], in [11] and in test [13] was “inactive” in each case.
As to `OCCN1CN(CCO)CN(CCO)C1`, the Potency result in test [1], in test [15], in test [3], in [4], in [5] and in test [6] was “inactive” each time. Further, the Potency entry in [7], in test [16], in [17], in test [8], in [18] and in test [9] was “inactive” throughout. The Potency result in test [11], in [12] and in test [13] was “inactive” each time.
`C/C=C/C(=O)C1=C(C)CCCC1(C)C`: the Potency result in [1], in test [15], in [3], in [5], in test [6] and in test [7] was “inactive” each time. The Potency entry in [16], in [8], in test [18], in test [9], in [10] and in test [11] was “inactive” throughout. Moreover, the Potency result in test [12] and in test [13] was “inactive” throughout.
For the compound `COc1ccc(-n2nc(CCC(=O)N(C)O)cc2-c2ccc(Cl)cc2)cc1`, the Potency entry in [1], in [15], in test [3], in test [5], in [6] and in [17] was “inactive” each time. Also, the Potency entry in [19], in test [9], in [11], in test [12] and in test [13] was “inactive” each time. Besides, the Potency in test [18] is 26.6 µM (active).
For `CC(C)N=C(N)/N=C(\N)Nc1ccc(Cl)cc1`, the Potency entry in [1], in [15], in test [3], in [6], in test [7] and in test [16] was “inactive” throughout. In addition, the Potency entry in [17], in [8], in test [18], in test [20], in test [9] and in test [10] was “inactive” throughout. Further, the Potency entry in test [13] is “inactive”. Also, in [4], the Potency is 23.9 µM (active).
In the case of `CC1=CP(=O)(c2ccccc2)CC1` (centres undefined), the Potency entry in [1], in [15], in test [3], in [4], in [5] and in test [6] was “inactive” throughout. The Potency entry in [7], in [16], in test [19], in test [18], in test [9] and in [10] was “inactive” each time. Also, the Potency result in [11], in [13] and in test [14] was “inactive” each time.
